Where “and” joins values, the source holds several entries; their conditions need not be identical. Equal entries are not always repeated. Some compounds were tested as several samples or in several runs, with calls that do not always agree. Calls of active or inactive are those of the source. How the source made its calls: active means hit-call score of the fitted dose curve at least 0.9, where 1 is the maximum; inactive means score below 0.9.
What was measured:
[1] = APR_HepG2_P-H2AX_72hr: Apredica 72-hour HepG2 Assay for H2AX Phosphorylation (AID 2282916); conditions: imaging, actives raise or lower the signal;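 further: phospho-histone H2A.x immunostain intensity per cell marking DNA damage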
In short: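 Readout: phospho-H2A.x immunofluorescence (FITC secondary) plus Hoechst nuclear stain, high-content imaging at 20x, six fields/well. HepG2, 72 hr compound exposure, 0.39–200 uM, final DMSO 0.5% v/v. Gain or loss fitted relative to DMSO baseline.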

[2] = APR_HepG2_MitoMembPot_72hr: Apredica 72-hour HepG2 Assay for Mitochondrial Membrane Potential (AID 2282917); conditions: imaging, actives raise or lower the signal
In short: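 HepG2 cells dosed 72 hr with compound at 0.39–200 uM in duplicate, 0.5% v/v DMSO final. Mitochondria stained with 250 nM MitoTracker Red CMXRos for 30 min before formaldehyde fixation, imaged by high-content fluorescence; bidirectional fit versus DMSO.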

[3] = APR_HepG2_MitoticArrest_72hr: Apredica 72-hour HepG2 Assay for Mitotic Arrest (AID 2282918); conditions: high-content imaging, actives raise or lower the signal
In short: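 HepG2 cells treated 72 h at 0.39–200 uM, 0.5% DMSO final; formaldehyde-fixed, stained with Hoechst 33342 and phospho-histone H3 antibody, imaged by high-content fluorescence; bidirectional fit versus DMSO.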

[4] = APR_HepG2_MicrotubuleCSK_72hr: Apredica 72-hour HepG2 Assay for Microtubule CSK Stabilty (AID 2282919); conditions: HepG2 microtubule cytoskeleton, high-content imaging, actives raise or lower the signal
In short: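 HepG2, 72 hr cmpd exposure, 0.39–200 uM (10 pts, duplicate), 0.5% DMSO. 3.7% formaldehyde fix, 0.5% Triton perm, anti-alpha-tubulin/Cy5 plus Hoechst. HCS fluorescence intensity; bidirectional fit vs DMSO baseline; taxol as positive control.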

[5] = APR_HepG2_P-H2AX_24hr: Apredica 24-hour HepG2 Assay for H2AX Phosphorylation (AID 2282920); conditions: high-content imaging, actives raise or lower the signal
In short: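 HepG2 cells dosed 24 h at 0.39–200 uM (10 points, duplicate, 0.5% DMSO final). Formaldehyde-fixed and permeabilized, then immunostained for phospho-H2A.x with Hoechst. Fluorescence quantified by high-content imaging, fitted bidirectionally versus DMSO.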

[6] = APR_HepG2_StressKinase_72hr: Apredica 72-hour HepG2 Assay for Stress Kinase (AID 2282921); conditions: HepG2 stress kinase (phospho-c-Jun) imaging, actives raise or lower the signal
In short: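 Phospho-c-Jun immunofluorescence measured by high-content imaging at 20x, six fields per well; bidirectional curve fitting against DMSO as baseline. Dosing: 0.39–200 uM, 72 h, 0.5% DMSO final.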

[7] = APR_HepG2_StressKinase_24hr: Apredica 24-hour HepG2 Assay for Stress Kinase (AID 2282922); conditions: HepG2 stress kinase (phospho-c-Jun) imaging, actives raise or lower the signal
In short: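 Read-out: phospho-c-Jun immunofluorescence (Cy3 secondary) quantified by high-content imaging at 20x, nuclei defined by Hoechst 33342. Human HepG2 liver cells dosed 24 hr, 0.39–200 uM, DMSO 0.5% v/v; gain or loss of signal fitted relative to DMSO.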

[8] = APR_HepG2_MitoMass_72hr: Apredica 72-hour HepG2 Assay for Mitochondrial Mass (AID 2282924); conditions: high-content imaging, actives raise or lower the signal;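 further: MitoTracker Red CMXRos stain intensity per cell imaged as mitochondrial mass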
In short: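 Read-out: MitoTracker Red fluorescence intensity from automated imaging (20x, six fields per well) in human HepG2 liver cells. Dosing ran 72 hr, 0.39–200 uM, 0.5% DMSO; bidirectional curve fitting versus DMSO baseline.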

[9] = APR_HepG2_NuclearSize_72hr: Apredica 72-hour HepG2 Assay for Nuclear Size (AID 2282925); conditions: high-content imaging, actives raise or lower the signal
In short: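 Read-out: nuclear diameter from Hoechst 33342 images (ArrayScan, 20x, six fields/well), via cell-cycle image analysis. HepG2 were dosed 0.39–200 uM for 72 hr in 0.5% DMSO. Bidirectional fit relative to DMSO.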

[10] = ATG_CRE_CIS: Attagene CIS-FACTORIAL HepG2 Assay for human cAMP Responsive Element (CRE) binding protein 3 (AID 2282926); conditions: HepG2 CRE cis-reporter, Attagene multiplexed mRNA; actives raise or lower the signal
In short: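 Induced reporter mRNA from a CRE cis element, measured in HepG2 among many multiplexed units at 24 h. Detection used RT-PCR plus capillary electrophoresis of fluorescent fragments; DMSO served as negative control.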

[11] = target: CCAAT/enhancer-binding protein beta (Homo sapiens) (UniProt P17676); assay: ATG_C_EBP_CIS: Attagene CIS-FACTORIAL HepG2 Assay for human CCAAT/Enhancer Binding Protein (C/EBP) beta (AID 2282927); conditions: HepG2 Attagene cis-factorial transcription factor reporter; actives raise or lower the signal
CCAAT/enhancer-binding protein beta (Homo sapiens), sequence (P17676 whole entry, looked up): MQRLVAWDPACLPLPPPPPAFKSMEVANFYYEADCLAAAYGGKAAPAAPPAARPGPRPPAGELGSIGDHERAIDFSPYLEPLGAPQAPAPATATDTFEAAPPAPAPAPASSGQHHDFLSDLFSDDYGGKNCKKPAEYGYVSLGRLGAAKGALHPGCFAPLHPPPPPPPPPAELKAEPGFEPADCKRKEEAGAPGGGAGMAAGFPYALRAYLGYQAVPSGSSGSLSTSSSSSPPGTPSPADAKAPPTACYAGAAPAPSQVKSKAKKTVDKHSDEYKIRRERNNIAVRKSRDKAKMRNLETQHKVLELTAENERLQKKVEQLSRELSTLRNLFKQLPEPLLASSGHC
In short: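 HepG2, transient MRTU transfection, 24 h treatment. RT-PCR plus CE fluorescence; DMSO negative control, bidirectional fit.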

[12] = ATG_CMV_CIS: Attagene CIS-FACTORIAL HepG2 Assay for human CMV (Internal Marker) (AID 2282928); conditions: HepG2 CMV promoter reporter, transcription factor profiling; actives raise or lower the signal;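 further: endpoint acts as a background internal control marker rather than a target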
In short: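 Bidirectional fits against DMSO are applied to reporter mRNA, read by RT-PCR with capillary electrophoresis, from HepG2 cells exposed 24 h. The endpoint serves as an internal CMV background marker within the cis-factorial reporter panel.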

[13] = ATG_DR4_LXR_CIS: Attagene CIS-FACTORIAL HepG2 Assay for human Liver X Receptor (LXR), DR4 submotif (AID 2282929); conditions: HepG2 Attagene DR4 cis-reporter, mRNA transcription; actives raise or lower the signal
In short: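 Cells were transfected with multiple reporter transcription units, exposed to chemicals for 24 hours, then lysed for RNA. Reporter mRNA induction was measured by RT-PCR with capillary electrophoresis detection and fitted in both directions relative to DMSO.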

[14] = target: Aryl hydrocarbon receptor (Homo sapiens) (UniProt P35869); assay: ATG_Ahr_CIS: Attagene CIS-FACTORIAL HepG2 Assay for human Aryl Hydrocarbon Receptor (Ahr) (AID 2282930); conditions: HepG2 AhR cis-factorial reporter transcription; actives raise or lower the signal
Aryl hydrocarbon receptor (Homo sapiens), sequence (P35869 whole entry, looked up): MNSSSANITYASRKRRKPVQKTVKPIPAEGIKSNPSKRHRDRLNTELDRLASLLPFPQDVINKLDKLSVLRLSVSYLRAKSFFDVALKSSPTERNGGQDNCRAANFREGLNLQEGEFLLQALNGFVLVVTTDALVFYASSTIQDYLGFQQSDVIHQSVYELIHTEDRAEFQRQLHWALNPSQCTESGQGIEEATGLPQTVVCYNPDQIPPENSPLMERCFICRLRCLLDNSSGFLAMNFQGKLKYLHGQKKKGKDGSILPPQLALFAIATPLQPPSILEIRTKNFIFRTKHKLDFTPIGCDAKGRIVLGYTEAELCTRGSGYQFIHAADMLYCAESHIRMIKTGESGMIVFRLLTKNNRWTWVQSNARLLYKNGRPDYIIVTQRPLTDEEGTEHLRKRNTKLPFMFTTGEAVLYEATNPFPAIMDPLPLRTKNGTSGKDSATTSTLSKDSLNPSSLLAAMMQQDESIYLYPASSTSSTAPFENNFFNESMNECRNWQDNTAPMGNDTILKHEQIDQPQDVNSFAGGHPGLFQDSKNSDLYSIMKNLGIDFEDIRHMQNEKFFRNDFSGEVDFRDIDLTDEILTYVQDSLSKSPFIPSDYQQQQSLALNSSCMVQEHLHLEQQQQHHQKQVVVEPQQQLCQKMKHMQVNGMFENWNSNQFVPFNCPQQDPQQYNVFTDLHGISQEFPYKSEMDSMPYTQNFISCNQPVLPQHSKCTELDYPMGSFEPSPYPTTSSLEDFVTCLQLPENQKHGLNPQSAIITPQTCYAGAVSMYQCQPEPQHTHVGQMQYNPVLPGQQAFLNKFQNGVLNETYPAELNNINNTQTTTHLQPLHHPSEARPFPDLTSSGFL
In short: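 Endogenous factor activity is tracked through cis-promoter reporter units transfected into HepG2 cells. Transcript levels at 24 h are read by fluorescent RT-PCR and capillary electrophoresis, with activity in either direction scored relative to DMSO.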

[15] = ATG_AP_1_CIS: Attagene CIS-FACTORIAL HepG2 Assay for human Activator Protein 1 (AP-1) (AID 2282931); conditions: HepG2 Attagene cis-factorial AP-1 reporter mRNA; actives raise or lower the signal
In short: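 Endogenous transcription-factor activity in human HepG2 liver cells is read through a cis-promoter reporter transcript, sampled 24 h after dosing. Detection uses RT-PCR with capillary electrophoresis; values come from bidirectional fitting relative to DMSO.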

[16] = ATG_AP_2_CIS: Attagene CIS-FACTORIAL HepG2 Assay for human Activator Protein 2 (AP-2) (AID 2282932); conditions: HepG2 AP-2 cis-reporter, Attagene transcription factor profiling; actives raise or lower the signal
In short: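 Read-out: fluorescent reporter mRNA via RT-PCR and capillary electrophoresis, 24 h post-dose in transiently transfected HepG2. Endogenous factors drive cis-promoter reporters; gain or loss of signal fitted bidirectionally against DMSO.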

[17] = ATG_BRE_CIS: Attagene CIS-FACTORIAL HepG2 Assay for human Bone Morphogenetic Protein (BMP) Response Element (BRE) (AID 2282933); conditions: HepG2 BMP response element reporter, Attagene transcription factor profiling; actives raise or lower the signal
In short: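 Endogenous transcription factor activity at a BMP response element was monitored in transfected HepG2 cells 24 h after dosing. Fluorescent RT-PCR products were resolved by capillary electrophoresis, and activity was fitted in both directions versus DMSO.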

[18] = target: Transcription factor E2F1 (Homo sapiens) (UniProt Q01094); assay: ATG_E2F_CIS: Attagene CIS-FACTORIAL HepG2 Assay for human E2F Transcription Factor 1 (AID 2282935); conditions: HepG2 Attagene cis-reporter, E2F reporter RNA transcripts; actives raise or lower the signal
Transcription factor E2F1 (Homo sapiens), sequence (Q01094 whole entry, looked up): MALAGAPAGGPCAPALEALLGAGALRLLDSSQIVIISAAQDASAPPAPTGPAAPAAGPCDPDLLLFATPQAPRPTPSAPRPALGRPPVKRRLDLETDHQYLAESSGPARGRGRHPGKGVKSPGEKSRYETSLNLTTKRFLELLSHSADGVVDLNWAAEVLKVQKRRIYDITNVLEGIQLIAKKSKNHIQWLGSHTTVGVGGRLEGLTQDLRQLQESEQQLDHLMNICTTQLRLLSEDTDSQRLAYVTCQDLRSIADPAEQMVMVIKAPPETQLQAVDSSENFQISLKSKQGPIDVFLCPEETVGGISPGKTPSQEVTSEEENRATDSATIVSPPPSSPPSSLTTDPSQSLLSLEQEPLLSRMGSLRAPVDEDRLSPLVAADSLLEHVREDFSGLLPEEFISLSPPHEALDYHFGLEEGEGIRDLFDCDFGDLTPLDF
In short: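 Transient MRTU transfection of HepG2; 24 h compound exposure; RNA → oligo(dT) RT → PCR → FAM label → HpaI cut → CE fluorescence. Gain/loss of signal fit against DMSO.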

[19] = APR_HepG2_p53Act_72hr: Apredica 72-hour HepG2 Assay for p53 Activation (AID 2282923); conditions: high-content imaging, actives raise or lower the signal;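 further: average cellular p53 protein immunofluorescence intensity in HepG2 cells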
In short: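 Readout: p53 immunofluorescence quantified by automated high-content imaging at 20x, six fields per well, nuclei located via Hoechst. Dosing ran 72 hr over ten concentrations from 0.39 to 200 uM; bidirectional curve fitting against DMSO baseline.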

[20] = target: Retinoic acid receptor alpha (Homo sapiens) (UniProt P10276); assay: ATG_DR5_RAR_CIS: Attagene CIS-FACTORIAL HepG2 Assay for human Retinoic Acid Receptor Alpha (RARE), DR5 submotif (AID 2282934); conditions: HepG2 Attagene cis-factorial RARE DR5 reporter, mRNA; actives raise or lower the signal
Retinoic acid receptor alpha (Homo sapiens), sequence (P10276 whole entry, looked up): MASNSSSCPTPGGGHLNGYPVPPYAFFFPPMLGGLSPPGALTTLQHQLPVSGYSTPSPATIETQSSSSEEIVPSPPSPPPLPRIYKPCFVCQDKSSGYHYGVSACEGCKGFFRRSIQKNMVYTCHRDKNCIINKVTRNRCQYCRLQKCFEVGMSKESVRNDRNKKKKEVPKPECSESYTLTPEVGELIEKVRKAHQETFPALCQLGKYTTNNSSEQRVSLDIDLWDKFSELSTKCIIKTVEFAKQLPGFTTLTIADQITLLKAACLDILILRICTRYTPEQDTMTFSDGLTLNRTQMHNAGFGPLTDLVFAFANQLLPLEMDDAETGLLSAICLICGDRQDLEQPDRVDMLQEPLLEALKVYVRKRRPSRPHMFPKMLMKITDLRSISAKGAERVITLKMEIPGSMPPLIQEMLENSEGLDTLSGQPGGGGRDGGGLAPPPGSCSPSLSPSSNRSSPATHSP
In short: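 After 24 h of chemical exposure, transiently transfected HepG2 cells were lysed for total RNA; the DR5-regulated reporter transcript was quantified via RT-PCR and capillary electrophoresis, with activity fitted bidirectionally against DMSO.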

Measured: AC50

CN(C)[C@@H]1C(=O)C(C(N)=O)=C(O)[C@@]2(O)C(=O)C3=C(O)c4c(O)cccc4[C@@](C)(O)[C@H]3[C@H](O)[C@@H]12
inactive: [1] | [2] | [3] | [4] | [5] | [6] | [7] | [8] | [9] | [10] | [11] | [12] | [13] | [14] | [15] | [16] | [17] | [18]
active: [14] 66.3 µM and 37.9 µM | [17] 71.1 µM

C[Si](Cn1cncn1)(c1ccc(F)cc1)c1ccc(F)cc1
active: [13] 48.7 µM | [15] 50 µM | [17] 39.1 µM
not listed: [20]
inactive: all other assays above

CCCSP(=O)(OCC)SCCC
not listed: [19]
inactive: all other assays above

CNC(=O)ON=C(C)SC
not listed: [20]
inactive: all other assays above

CCC(=O)Nc1ccc(Cl)c(Cl)c1
active: [12] 22.9 µM
inactive: all other assays above

CCOC(=O)COc1cc(-c2nn(C)c(OC(F)F)c2Cl)c(F)cc1Cl
inactive: all assays above

COP(=O)(OC)OC(Br)C(Cl)(Cl)Br (stereo unspecified)
active: [5] 33.4 µM | [7] 32.5 µM
not listed: [19]
inactive: all other assays above

Reference: PubChem BioAssay (EPA / NIEHS)
